Pf growth 48h: P. falciparum growth inhibition at 48 hours (one generation) | Potency, µM (series often up to 28.7 µM), most hits filed as inhibitors | P. falciparum luciferase growth in erythrocytes, 48 h | 5.9% of 310,000 active | AID 504832
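In quantitative HTS format, infected erythrocytes bearing luciferase-reporter parasites were treated for a single generation at 37 C. Luminescence after adding detection reagent served as the growth measure.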
SARS PLpro yeast-1: SARS-CoV PLP inhibition in yeast; 0.19% of 330,000 active; AID 485353; S. cerevisiae expressing SARS-CoV PLpro, growth rescue; Potency, µM (doses to about 32.9 µM), actives largely listed as activators; calls by dose curve; also: nearly all actives have a fitted effect of over 55% in size
AMA1 RON2 block: inhibitors of Plasmodium falciparum AMA1-RON2 interaction; Potency, µM (doses to about 58.2 µM), hits mostly inhibitors; AlphaScreen AMA1-biotinylated RON2 peptide binding; 0.2% of 360,000 active; also: nearly all actives have a fitted effect of over 45% in size
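AMA1 (3D7) with his tag at 25 nM final met compounds first, then biotinylated RON2 peptide at 25 nM; detection used donor plus acceptor beads, 10 µg/mL apiece, read by AlphaScreen after 30 min at room temperature.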
Pf growth 96h: P. falciparum growth inhibition at 96 hour, primary screen for plastid delayed-death inhibitors | Potency, µM (highest dose often 28.7 µM), most hits filed as inhibitors | AID 504834 | P. falciparum luciferase reporter growth, 96 h | 6.9% of 320,000 active
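Infected RBCs, 2% Hct / 0.05% parasitemia final; luciferase-reporter P. falciparum; cpd 96 h, 37 C, 5% CO2; luciferase detection reagent; luminescence.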
SARS PLpro yeast-2: Rescues yeast growth by inhibiting SARS-CoV PLpro; calls only; AID 652038; yeast expressing SARS-CoV PLpro, growth phenotype rescue; 19% of 1,000 active; shares compounds with SARS PLpro yeast-1; call rule not given here
Each line names hits and unclear results; the compound was inactive in the other large screens (follow-up assays come after a bar, where shown). Compounds with a hit are over-represented: about 9.4% of the library has one in this group of screens. Unless noted, calls follow the shape of the dose curve; as a rule, active = well fitted curve in the direction sought with a large enough effect; inconclusive = small, poorly fitted or top-dose-only effect, or another doubt; inactive = no such curve, though single readings can be large; an effect the other way counts as inactive or inconclusive.

Cc1cccc2cc(COC(=O)c3cccs3)c(=O)[nH]c12	SARS PLpro yeast-1 3.16µM | SARS PLpro yeast-2 inactive
Cc1ccc(CN2CCN(/N=C/c3ccc(C(F)(F)F)cc3)CC2)c(C)c1	Pf growth 48h inconclusive, SARS PLpro yeast-1 inconclusive | SARS PLpro yeast-2 inactive
Cc1ccc(-c2[nH]ncc2/C=N/n2c(C)nc3ccccc3c2=O)cc1	none
CC(C)Oc1ccc(Cn2c(-c3ccco3)n[nH]c2=S)cc1	SARS PLpro yeast-1 22.4µM, Pf growth 96h inconclusive | SARS PLpro yeast-2 inactive
COCCn1c(=S)[nH]c2cc(C(=O)N3CCN(C4CCCCC4)CC3)ccc2c1=O	none (no result: Pf growth 48h, SARS PLpro yeast-1, Pf growth 96h)
O=C(NCc1ccco1)c1ccc(Cl)c(S(=O)(=O)N2CCc3ccccc32)c1	Pf growth 48h inconclusive, SARS PLpro yeast-1 inconclusive, Pf growth 96h inconclusive | SARS PLpro yeast-2 inactive
Cc1cc(OCC(=O)NC(C)(C)C)ccc1Cl	SARS PLpro yeast-1 inconclusive | SARS PLpro yeast-2 inactive
CCNC(=S)Nc1ccc(C)c(Cl)c1	SARS PLpro yeast-1 inconclusive | SARS PLpro yeast-2 active
CC(CC(=O)OCC(=O)NCc1ccc(Cl)cc1)c1ccccc1 (stereo unspecified)	Pf growth 48h inconclusive
COc1ccc([C@H]2C[C@@H](n3cc(COC(=O)c4ccccc4)nn3)[C@H](O)CN2CC2CCCCC2)cc1	none (no result: Pf growth 48h, SARS PLpro yeast-1, Pf growth 96h)
Nc1ccc(-c2cnc(N)c(C(=O)c3cccnc3)n2)cn1	none (no result: Pf growth 48h, SARS PLpro yeast-1, Pf growth 96h)
COc1ccc(/C=N/NC(=O)c2ccccc2O)cc1CN1CCOCC1	none
CC(=O)c1ccc(N(C(=O)Cn2nnc3ccccc32)C(C(=O)NCc2ccccc2)c2ccccn2)cc1 (stereo unspecified)	SARS PLpro yeast-1 17.8µM | SARS PLpro yeast-2 inactive
O=C1OCCN1C(=O)[C@H]1[C@H](c2ccccc2)C(c2cccc(Cl)c2)=NN1c1ccccc1	SARS PLpro yeast-1 inconclusive (no result: Pf growth 48h, Pf growth 96h) | SARS PLpro yeast-2 active
COc1ccccc1OCC(=O)Nc1ccc(N2CCOCC2)cc1N1CCOCC1	Pf growth 96h inconclusive
CC(C)[N+]1(C)[C@@H]2CC[C@@H]1CC(OC(=O)C(CO)c1ccccc1)C2 (stereo partly specified)	none (no result: SARS PLpro yeast-1)
O=S1(=O)N=C(N/N=C/c2ccccn2)c2ccccc21	Pf growth 48h inconclusive, SARS PLpro yeast-1 22.4µM, Pf growth 96h inconclusive | SARS PLpro yeast-2 active
COc1ccc2[nH]cc(C(O)CN3CCN(c4ccccc4F)CC3)c2c1 (stereo unspecified)	none
Cc1ccc(/C=C/C(=O)OCC(=O)Nc2cccc(S(=O)(=O)N(C)C)c2)o1	SARS PLpro yeast-1 3.16µM | SARS PLpro yeast-2 inactive
COc1ccc(/C=N\NC(=O)c2cc(O)c(O)c(O)c2)cc1CN1CCN(c2ccc(F)cc2)CC1	Pf growth 48h 4.65µM, SARS PLpro yeast-1 12.6µM, Pf growth 96h inconclusive | SARS PLpro yeast-2 active
CC(=O)Nc1ccc(S(=O)(=O)NCCC(=O)NCCc2ccc(F)cc2)cc1	Pf growth 96h inconclusive
COc1ccc(C)cc1S(=O)(=O)Nc1ccc(F)cc1	SARS PLpro yeast-1 inconclusive (no result: Pf growth 96h) | SARS PLpro yeast-2 inactive
COC(=O)c1cc(NS(=O)(=O)c2ccc(N3CCOCC3)c(NC(C)=O)c2)cc(C(=O)OC)c1	Pf growth 96h inconclusive
CCOc1ccc(C(=O)CC(=O)C(=O)NCCc2ccc(OC)c(OC)c2)cc1	Pf growth 48h 13.1µM, SARS PLpro yeast-1 20µM | SARS PLpro yeast-2 inconclusive
COc1cc(/C=N/n2c(SC)nnc(C(C)(C)C)c2=O)ccc1O	SARS PLpro yeast-1 15.8µM | SARS PLpro yeast-2 inactive
O=C(NCc1ccccn1)c1nc(Cn2ccc([N+](=O)[O-])n2)no1	none
C=C(C)CNC(=S)N/N=C(\C)c1ccc(Cl)s1	Pf growth 48h 11.7µM, SARS PLpro yeast-1 inconclusive, Pf growth 96h inconclusive | SARS PLpro yeast-2 active
COc1cc(F)cc(C2=CC(=O)C[C@H](c3ccc(F)cc3)C2)c1	Pf growth 48h inconclusive, Pf growth 96h inconclusive
COC(=O)CN1C(CN2CCOCC2)=Nc2ccc(Br)cc2C1c1ccccc1 (stereo unspecified)	Pf growth 48h inconclusive, Pf growth 96h inconclusive
Cc1cc(=O)[nH]c(N/N=C/c2c(O)n(-c3ccccc3)c(=O)c3ccccc23)n1	SARS PLpro yeast-1 inconclusive | SARS PLpro yeast-2 inactive
CCc1nnc(NC(=O)c2ccc(S(=O)(=O)N(CC(C)C)CC(C)C)cc2)o1	Pf growth 48h inconclusive, SARS PLpro yeast-1 inconclusive | SARS PLpro yeast-2 active
CC(=O)[C@@H]1[C@@H](C)N(Cc2ccccc2)C(=O)N[C@H]1c1cccc(C(F)(F)F)c1	Pf growth 48h inconclusive
CC(=O)NCCC(=O)Nc1cc(S(=O)(=O)N2CCCCC2)ccc1N1CCN(C)CC1	Pf growth 48h inconclusive, Pf growth 96h inconclusive
O=C(NC1CCCCC1)/C(=N\O)c1ccccn1	SARS PLpro yeast-1 inconclusive | SARS PLpro yeast-2 inactive
Cc1ccc(S(=O)(=O)N(C)C)cc1NC(=O)COC(=O)CCNS(=O)(=O)c1ccccc1	Pf growth 48h inconclusive
CCOC(=O)c1sc(=S)n(C)c1NC(=O)c1ccccc1Cl	SARS PLpro yeast-1 22.4µM, Pf growth 96h inconclusive | SARS PLpro yeast-2 inactive
CCNC(=S)N/N=C(\C)c1ccc(Cl)s1	Pf growth 48h inconclusive, SARS PLpro yeast-1 inconclusive, Pf growth 96h inconclusive | SARS PLpro yeast-2 active
Cc1cc(=O)[nH]c(N/N=C/c2ccccn2)n1	Pf growth 48h 2.94µM, SARS PLpro yeast-1 inconclusive, Pf growth 96h inconclusive | SARS PLpro yeast-2 inactive
CC(C)Cn1c(N)c(C(=O)COC(=O)c2cnccn2)c(=O)n(C)c1=O	none (no result: SARS PLpro yeast-1)
CCCCCCCCOC(=O)c1cc([N+](=O)[O-])c(Sc2ncnc3nc[nH]c23)c([N+](=O)[O-])c1	none (no result: Pf growth 48h, SARS PLpro yeast-1, Pf growth 96h)
CCOCCCn1c(N)c(C(=O)Nc2sc3c(c2C(=O)OC)CCCC3)c2nc3ccccc3nc21	Pf growth 48h 14.7µM, SARS PLpro yeast-1 inconclusive, Pf growth 96h inconclusive | SARS PLpro yeast-2 inconclusive
CSCCC(NC(=O)c1ccccc1Cl)C(=O)N1CCCC(C)C1 (stereo unspecified)	none (no result: Pf growth 48h, SARS PLpro yeast-1, Pf growth 96h)
CCNc1ccccc(-c2ccc3ccccc3n2)c1=O	SARS PLpro yeast-1 11.2µM | SARS PLpro yeast-2 inactive
CCc1nnc(NC(=O)c2ccc(S(=O)(=O)N3CCCc4ccccc43)cc2)o1	Pf growth 48h 7.38µM, SARS PLpro yeast-1 20µM (no result: Pf growth 96h) | SARS PLpro yeast-2 inactive
O=C(Nc1nnc(C2CC2)o1)c1ccc(S(=O)(=O)N2CCc3ccccc3C2)cc1	SARS PLpro yeast-1 inconclusive, Pf growth 96h inconclusive | SARS PLpro yeast-2 inconclusive
COc1ccccc1NC(=S)NNC(=O)c1nn(C)c(C)c1Br	SARS PLpro yeast-1 15.8µM | SARS PLpro yeast-2 inactive
Cc1ccc(NC(=O)c2sccc2-n2cccc2)c(Cl)c1	none
CN(C)CCN(Cc1ccco1)S(=O)(=O)c1ccc(-c2ccc(=O)[nH]n2)s1	none
COc1ccc(Cn2c(-c3ccc(OC)cc3)n[nH]c2=S)cc1	none
COc1ccc(Cn2c(=S)[nH]c3cc(C(=O)N4CCN(c5ccccc5)CC4)ccc3c2=O)cc1	Pf growth 96h inconclusive
CCCCCCC(=O)Nc1nc(C)c(-c2csc(Nc3cc(OC)ccc3OC)n2)s1	Pf growth 48h 7.38µM, SARS PLpro yeast-1 inconclusive, Pf growth 96h 7.38µM | SARS PLpro yeast-2 inactive
Cc1ccc(-n2nc3c(c2NC(=O)c2c(F)cccc2Cl)CS(=O)(=O)C3)cc1C	Pf growth 48h inconclusive, Pf growth 96h inconclusive
O=C(CCN1C(=O)[C@@H]2Cc3ccccc3CN2C1=O)N[C@@H](Cc1ccccc1)C(=O)O	SARS PLpro yeast-1 6.31µM | SARS PLpro yeast-2 inactive
CCOC(=O)c1cc2c(=O)n3ccccc3nc2n(CC2CCCO2)c1=NC(=O)/C=C/c1ccccc1 (stereo unspecified)	Pf growth 48h inconclusive
COc1ccc(C2=NN(C(=O)c3ccc(Cl)c([N+](=O)[O-])c3)C(c3ccccc3)C2)cc1 (stereo unspecified)	SARS PLpro yeast-1 inconclusive | SARS PLpro yeast-2 inconclusive

Screening data as filed in PubChem BioAssay.
